# From PubChem
# This is a sample that favours compounds with a hit; in the whole collection about 12% have one here.
# BAZ2B inh: blocks human BAZ2B | AlphaScreen BAZ2B-H3K14Ac peptide displacement | Q9UIF8 | Potency, µM (highest dose often 114 µM), inactives show at the highest dose activity change, negative = inhibition, actives largely listed as inhibitors | 360,000 compounds, 4.4% hits; note: % is set by controls: 0 for no effect and ±100 for the full control effect; nearly all actives have a fitted effect of over 60% in size
#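 Inhibition is scored as reduced AlphaScreen emission. The BAZ2B/b-H3(5-23)K14Ac complex (50 nM each) in PBS pH 7.4, 0.01% Tween-20 meets compound (up to 110 uM) for 30 min at RT before bead addition.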
# JMJD2A Tudor inh: JMJD2A Tudor domain (human) inhibition. O75164. Potency, µM (series often up to 114 µM), for the others: at the top dose activity change, negative = inhibition, usual class: inhibitors. 390,000 compounds, 4.4% hits. AlphaScreen JMJD2A-Tudor / H3K4me3 peptide binding; note: % is set by controls: 0 for no effect and ±100 for the full control effect; nearly all actives have a fitted effect of over 50% in size
# Target sequence (O75164 whole entry, looked up, the tested form may be a part): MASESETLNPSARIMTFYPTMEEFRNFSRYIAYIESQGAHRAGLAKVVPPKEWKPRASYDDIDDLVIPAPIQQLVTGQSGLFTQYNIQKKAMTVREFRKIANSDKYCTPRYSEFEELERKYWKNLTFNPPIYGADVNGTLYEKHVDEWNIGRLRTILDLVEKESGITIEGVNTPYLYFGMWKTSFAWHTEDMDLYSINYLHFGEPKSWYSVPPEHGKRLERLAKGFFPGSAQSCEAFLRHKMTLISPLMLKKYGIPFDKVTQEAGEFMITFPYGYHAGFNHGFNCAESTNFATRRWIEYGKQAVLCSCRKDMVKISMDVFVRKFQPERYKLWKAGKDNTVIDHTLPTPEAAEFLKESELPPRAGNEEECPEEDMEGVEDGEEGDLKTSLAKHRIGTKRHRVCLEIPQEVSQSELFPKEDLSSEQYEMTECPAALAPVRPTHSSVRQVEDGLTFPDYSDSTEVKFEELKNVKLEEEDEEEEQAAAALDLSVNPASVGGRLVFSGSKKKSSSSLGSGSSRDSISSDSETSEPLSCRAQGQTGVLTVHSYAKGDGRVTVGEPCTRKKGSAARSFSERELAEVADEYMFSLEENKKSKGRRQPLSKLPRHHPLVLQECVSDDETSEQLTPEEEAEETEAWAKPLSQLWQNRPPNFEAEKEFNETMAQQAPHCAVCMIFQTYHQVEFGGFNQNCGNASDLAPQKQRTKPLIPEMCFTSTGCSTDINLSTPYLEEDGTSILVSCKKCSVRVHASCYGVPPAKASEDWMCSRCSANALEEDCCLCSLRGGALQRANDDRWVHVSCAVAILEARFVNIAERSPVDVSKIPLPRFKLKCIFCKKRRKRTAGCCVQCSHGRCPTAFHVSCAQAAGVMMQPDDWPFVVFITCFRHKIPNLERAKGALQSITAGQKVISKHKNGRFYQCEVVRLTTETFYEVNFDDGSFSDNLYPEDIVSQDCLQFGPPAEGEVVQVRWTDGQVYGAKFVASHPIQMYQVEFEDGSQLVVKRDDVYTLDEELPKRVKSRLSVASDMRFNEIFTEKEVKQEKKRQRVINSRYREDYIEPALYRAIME
# HP1b binding inh: blocks HP1-beta chromodomain binding to methylated histone tails; P83916; AlphaScreen HP1-beta / biotin-H3K9me3 peptide binding; Potency, µM (series often up to 114 µM), for the others: at the top dose activity change, negative = inhibition, hits mostly inhibitors; 390,000 compounds, 0.56% hits; AID 540317; note: nearly all actives have a fitted effect of over 70% in size
#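 AlphaScreen: HP1-beta (50 nM) preformed 30 min with biotin-H3(1-18)K9me3 peptide (50 nM) in PBS pH 7.4, 0.01% Tween-20. Compound added for 30 min at RT, then streptavidin donor/nickel chelate acceptor beads (10 ug/mL) for 30 min.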
# G9a inh: inhibitors of human histone lysine methyltransferase G9a; Q96KQ7; G9a H3K9 monomethylation, AlphaScreen, 2 h; Potency, µM (series often up to 102 µM), inactives show at the top dose activity, negative = inhibition, most hits filed as inhibitors; 350,000 compounds, 8.8% hits; AID 504332; note: % is set by controls: 0 for no effect and ±100 for the full control effect; nearly all actives have a fitted effect of over 75% in size
#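 Signal arises when biotinylated H3K9 peptide, once monomethylated, bridges streptavidin donor and antibody-captured acceptor beads. Enzyme at 20 nM was preincubated 15 min with test compounds; peptide 500 nM and SAM 20 uM then reacted for 2 h.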
# PLK1 PBD inh: blocks phosphopeptide binding to human PLK1 polo-box domain | Plk1 PBD binding of FITC phosphopeptide, fluorescence polarization | Potency, µM, for the others: max response, negative = inhibition, usual class: inhibitors | AID 720504 | 360,000 compounds, 2.8% hits | P53350; note: series mostly up to about 57 µM; % is set by controls: 0 for no effect and ±100 for the full control effect; nearly all actives have a fitted effect of over 65% in size
# Sfp PPTase inh: inhibitors of Bacillus subtilis Sfp phosphopantetheinyl transferase. Q9F4F7. Biochemical Sfp PPTase activity, qHTS. Potency, µM, inactives show largest response in the series, negative = inhibition, actives largely listed as inhibitors. 310,000 compounds, 3.5% hits;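 note: the enzyme is Sfp with the accession as filed and its product quenches rhodamine fluorescence; 0% = enzyme reaction without inhibitor and -100% = no enzyme wells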
#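 Compounds were incubated with enzyme (final 15 nM) for 15 min at room temperature before substrate addition started the reaction. Fluorescence at 525 nm excitation, 598 nm emission was recorded immediately and after 30 minutes.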
# Active calls of the source: *; ? = inconclusive; / = not tested or not shown; [ ] = another dose, or the depositor's remark. Calls come from the whole dose curve; as a rule, active = well fitted curve in the direction sought with a large enough effect; inconclusive = small, poorly fitted or top-dose-only effect, or another doubt; inactive = no such curve, though single readings can be large; an effect the other way counts as inactive or inconclusive. Potency is the fitted concentration of half-maximal effect.
SMILES,BAZ2B inh,JMJD2A Tudor inh,HP1b binding inh,G9a inh,PLK1 PBD inh,Sfp PPTase inh
COc1ccc2c(c1)N(C[C@H](C)CN(C)C)c1ccccc1S2,/,?,-16%,/,0%,/
Cc1nc2ncccn2c1-c1csc(Nc2ccc(N(C)C)cc2)n1,32µM*,28µM*,?,7.9µM*,-18%,?
COc1cc(CNCCc2ccc(S(N)(=O)=O)cc2)ccc1OCc1ccc(Cl)cc1,-37%,-32%,-8%,/,-5%,-97%
COc1ccc(C(=O)Nc2ccccc2C(=O)N2CCOCC2)cc1OC,-1%,-11%,-1%,-3%,1%,9%
Cc1cc2n(n1)CCCN2C(=O)Nc1ccc(F)c(Cl)c1,5%[57.1 µM],-2%,10%,10%[59 µM],/,/
O=C(CN1c2ccccc2S(=O)(=O)c2ccccc21)Nc1ccccc1Cl,-17%,-29%,?,6%[59 µM],/,/
O=C(NCC(c1ccc2c(c1)OCO2)N1CCN(c2ccccc2)CC1)c1ccccc1 (stereo not given),?,?,-5%[57 µM],-33%[59 µM],/,/
O=c1nc2s/c(=C\c3ccco3)c(=O)n2nc1Cc1ccc(F)cc1,22µM*,56µM*,?,?,-23%,45µM*
COc1ccc(-n2c(O)c(/C=N/NS(=O)(=O)c3ccc(C)c([N+](=O)[O-])c3)c3ccccc3c2=O)cc1OC,50µM*,40µM*,?,1%[12.7 µM],22%,12%
Fc1ccccc1NC(=S)NCc1ccccc1,5%,-5%,43%,?,-11%,36%
Cc1cc(C)n2nc(C(=O)NCc3ccccc3)cc2n1,22%,-22%,?,?,21µM*,?
O=C(Nc1ccc2nc(SCC(=O)N3CCOCC3)sc2c1)c1cccc(Cl)c1,-3%,-7%,52%,1%[59 µM],/,/
O=C(COc1ccc(Br)cc1)N1CCN(c2ccc([N+](=O)[O-])c(N3CCCCC3)c2)CC1,-13%,?,-9%,35µM*,8%,11%
O=C1N=C(N2CCOCC2)S/C1=C/c1ccc(-c2ccccc2Cl)o1,12%,-19%,13%,-14%[59 µM],-22%,-2%
COC(=O)c1cccc(NC(=O)CSc2nc(O)c(-c3ccccc3)c(=O)[nH]2)c1,?,-24%,22%,71µM*,-10%,16%
CC(C)c1ccc(S(=O)(=O)/N=C2/C=C(Sc3ncn[nH]3)C(=O)c3ccccc32)cc1,45µM*,7.1µM*,18µM*,1.6µM*,1.5µM*,2µM*
CCN1CCN(c2ccc(S(=O)(=O)N3CCCCC3)cc2NC(=O)COc2cc(C)ccc2Cl)CC1,79µM*,?,-27%,10µM*,1%,/
COc1ccc(S(=O)(=O)N2CCC3(CC2)OCCN3S(=O)(=O)c2ccccc2)cc1OC,1%,-10%,25%,?,-4%,/
O=C(OCC(=O)c1c[nH]c2ccccc12)c1ccc(F)c(S(=O)(=O)N2CCOCC2)c1,/,/,/,/,5%,/
COc1ccccc1NS(=O)(=O)c1cc([N+](=O)[O-])ccc1N/N=C/c1sc(N2CCOCC2)nc1-c1ccccc1,?,-12%,?,40µM*,17%,?
CCCCc1ccc(NC(=O)CSC2=NN3CCCC(=O)N=C3S2)cc1,1%,-16%,14%,36%,-4%,19%
N#Cc1c2c(c(Nc3ccc(O)cc3)n3c1nc1ccccc13)CCC2,-33%,-19%,24%,1.3µM*,-3%,5%
Cc1ccc(N2CCN(C(=O)c3ccccc3NC(=O)c3ccccc3C(=O)O)CC2)cc1,-36%,-20%,24%,56µM*,-8%,15%
CCCC12CN3CC(CCC)(CN(C1)C3c1c[nH]c3ccccc13)C2=O (stereo not given),9%,-13%,-1%,-3%[59 µM],/,/
CCN(C(=O)CSc1nc2ccccc2o1)c1c(N)n(Cc2ccccc2)c(=O)[nH]c1=O,9%,-11%,11%,7.1µM*,-23%,/
SMILES,BAZ2B inh,JMJD2A Tudor inh,HP1b binding inh,G9a inh,PLK1 PBD inh,Sfp PPTase inh
CN1c2cccc3cccc(c23)N(C)C1(C)C,50µM*,?,?,-41%[0.0925 µM],-7%,-23%
CCCNC(=O)CCSc1nc(-c2ccc3c(c2)OCO3)cc(C(F)(F)F)n1,1%,0%,30%,-1%[59 µM],/,/
COC(=O)CNC(=O)[C@@]1(C)C=C[C@@H](Cc2ccccc2)N1C(C)=O,/,/,/,/,/,14%
Cc1cc(C)c(/C=C/c2onc(C)c2S(=O)(=O)N2CCC(C(=O)NCc3ccco3)CC2)c(C)c1,-10%,-28%,6%[57 µM],-9%[59 µM],/,/
CCCn1nnc(NC(=O)COc2ccc(C3CCCCC3)cc2)n1,9%,0%,27%,-7%[12.7 µM],-11%,0%
COc1ccc([C@H]2CC(=O)C=C(c3ccc(F)cc3OCc3ccccc3)C2)cc1OC,-11%,?,6%,12%[0.501 µM],-3%,/
O=C(NC(c1ccc(F)cc1)c1ccc2ccccc2n1)C1CCN(CCOc2ccc(Cl)cc2)CC1 (stereo not given),/,/,/,/,-5%,/
Fc1ccccc1/C=N/N1CCN(Cc2ccccc2Cl)CC1,50µM*,50µM*,-17%,22%[0.501 µM],-6%,?
CCOC(=O)Nc1sc(=S)n(C)c1C,9%,-9%,-7%,13µM*,-23%,16µM*
Cc1sc2c(c1C)CN(C(C)(C)C)CN2C(=O)c1ccccc1,?,-2%,22%,50µM*,-6%,-7%
COc1ccc(C2N(c3cc(C)on3)C(=O)C3CCCN32)cc1OC (stereo not given),?,20µM*,-17%,?,-15%,2%
CCOC(=O)CSc1nnc(N)s1,-4%,56µM*,18%,18µM*,-9%,-2%
COc1ccc(N2CCN(C(=O)c3ccc(Cl)c(S(=O)(=O)N4CCOCC4)c3)CC2)cc1,/,-22%,1%,/,2%,/
CCCCCCn1c(=O)n2n(c1=O)C[C@]1(OC(=O)NCc3ccco3)CN(S(=O)(=O)c3ccc(C)cc3)C[C@]1(O)C2,/,/,/,/,-2%,/
NS(=O)(=O)c1ccc(N2C(=O)C3CC=CCC3C2=O)cc1 (stereo not given),-14%,-16%,25%,?,-9%,20%
O=S(=O)(c1ccc(F)cc1)c1nc(-c2ccc(F)cc2)oc1NCCN1CCOCC1,-8%,-22%[57.1 µM],13%,50µM*,-6%,-5%
COc1cc(OC)c(C(=O)CCC(=O)O)cc1OC,10%,-2%,30%,11%[59 µM],-9%,0%
NNc1ccc2nncn2n1,-13%,-4%,17%,50µM*,-2%,?
CCOC(=O)c1c(NC(=O)Cn2cnc([N+](=O)[O-])n2)sc2c1CCC(C)C2 (stereo not given),-32%,-6%[57.1 µM],20%,3%[0.501 µM],-6%,1%
COc1cccc(CNC(=O)CC2C(=O)NCCN2CCCc2ccccc2)c1 (stereo not given),-24%,-15%,25%,50µM*,-2%,2%
